PKM2 act: qHTS Assay for Activators of Human Muscle isoform 2 Pyruvate Kinase; AID 1631, 2009; Potency, µM (series often up to 57.5 µM), without a hit: at the highest dose activation, actives largely listed as activators; purified PKM2, Kinase-Glo ATP luminescence, activation; response scale: 0% is enzyme alone, no compound; Pyruvate kinase PKM (Homo sapiens), P14618; hit rate 0.34% among 260,000; further: potency means the concentration at half of the fitted maximal effect; on the % scale 0 is the no-effect control and ±100 the full control effect; nearly all actives have a fitted effect of over 55% in size
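Purified hPK-M2 (>95% pure) converted ADP (0.1 mM final) to ATP with 0.5 mM PEP in 50 mM imidazole pH7.2, KCl, MgCl2, Tween 20, BSA; 1 h at room temperature. ATP detected by Kinase-Glo luminescence.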
GLA inh pH 4.5: qHTS Assay for Inhibitors of Human alpha-Galactosidase at pH 4.5; Alpha-galactosidase A (Homo sapiens), P06280; purified enzyme, 4-MU-alpha-Gal fluorescence, pH 4.5; activity change, negative = inhibition, % at 105 µM; 230,000 tested, under 10 active;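 further: 0% = full activity with enzyme and -100% = basal without enzyme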
Target sequence (P06280 whole entry, looked up): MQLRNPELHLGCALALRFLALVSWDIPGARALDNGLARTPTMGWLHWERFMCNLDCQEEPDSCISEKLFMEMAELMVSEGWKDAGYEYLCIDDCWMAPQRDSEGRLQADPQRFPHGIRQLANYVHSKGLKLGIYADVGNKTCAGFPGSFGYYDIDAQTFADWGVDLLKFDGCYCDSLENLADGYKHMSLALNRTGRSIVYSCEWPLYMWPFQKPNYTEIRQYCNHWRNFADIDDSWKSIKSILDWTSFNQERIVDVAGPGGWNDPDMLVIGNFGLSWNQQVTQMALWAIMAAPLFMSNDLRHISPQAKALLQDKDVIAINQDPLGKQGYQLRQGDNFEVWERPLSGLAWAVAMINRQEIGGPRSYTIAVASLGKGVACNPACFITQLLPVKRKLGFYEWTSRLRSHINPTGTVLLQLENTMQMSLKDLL
HTT ATP protect: qHTS Multiplex Assay to Identify Dual Action Probes in a Cell Model of Huntington: Cytoprotection (ATP). Potency, µM (doses to about 56.4 µM), for the others: cytoprotection (ATP increase), most hits filed as activators. PC12 HTT-Q103 induced, cytoprotection, ATP luminescence, 40 h. hit rate 0.14% among 230,000. AID 1471, 2008; further: potency means the concentration at half of the fitted maximal effect; % of control where 0% means no effect; nearly all actives have a fitted effect of over 45% in size
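Readout: ATPlite luminescence (ATP level). Model: stable PC12, inducible Htt exon1 Q103-GFP. Inducer: tebufenozide, 100 nM final. Compounds: dose series. No G418 in medium.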
HttQ103 aggreg: qHTS Multiplex Assay to Identify Dual Action Probes in a Cell Model of Huntington: Aggregate Formation (GFP); PC12 HttQ103-GFP aggregates, Acumen cytometry, 40 h; Potency, µM (series often up to 46.1 µM), for the others: at the highest dose activity change, negative = inhibition, most hits filed as inhibitors; hit rate 1.1% among 220,000; AID 1688, 2009; further: potency means the concentration at half of the fitted maximal effect; on the % scale 0 is the no-effect control and ±100 the full control effect; nearly all actives have a fitted effect of over 60% in size
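Compounds (qHTS titration) were added to PC12 cells expressing an ecdysone-driven HTT exon 1 Q103–GFP fusion after induction with 100 nM tebufenozide. Aggregate formation was measured as GFP objects in cell lysates.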
aGal spleen mod: qHTS Assay for Inhibitors and Activators of Human alpha-Galactosidase From Spleen Homogenate | Alpha-galactosidase A (Homo sapiens), P06280 | human spleen homogenate, 4MU-alpha-Gal fluorescence, 40 min | Potency, µM (top dose mostly 80 µM), for the others: top-dose activity change, negative = inhibition, most hits filed as inhibitors | hit rate 0.008% among 240,000;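 further: potency means the concentration at half of the fitted maximal effect; 0% = enzyme with vehicle and -100% = no enzyme basal signal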
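Human spleen homogenate (1 ug) was the enzyme source, with 4-methylumbelliferyl-alpha-D-galactopyranoside (1 mM final) in pH 5.0 citrate buffer with 0.01% Tween-20. Compounds were titrated; after 40 min at 37C, NaOH/glycine stop, 4-MU fluorescence read; AC50 from Hill fits.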
* marks the source's active call; other numbers are inactive results; u = inconclusive; x = no result given; ! = not active in a repeat; [ ] = dose if it differs, or a comment. An excerpt weighted towards active compounds, which were near 1.2% of everything screened. The call rests on the fitted dose curve; in most records, active means well fitted curve in the direction sought with a large enough effect; inconclusive means small, poorly fitted or top-dose-only effect, or another doubt; inactive means no such curve, though single readings can be large; an effect the other way counts as inactive or inconclusive.

SMILES	PKM2 act	GLA inh pH 4.5	HTT ATP protect	HttQ103 aggreg	aGal spleen mod
Cc1onc(-c2ccccc2Cl)c1C(=O)Nc1sc2c(c1C#N)CCC2	-8.7%	-1.7	14.1%[10 µM]	11.2µM*	1.9%
COC(=O)C/C=C\[C@@H](C)[C@@H](/C=N\OC[C@@H](O)COCc1ccco1)OC	x	x	14.6%[10 µM]	x	-12.6%[17.5 µM]
CCN(CC)c1ccc(/C=N/N2CCN(Cc3ccc(C)cc3)CC2)c(O)c1	u	-3.7	-13.6%	0.631µM*	-24.8%
CCC(=O)Nc1cc(SCCO)cc([N+](=O)[O-])c1	6.1%	0.5	-19.7%	-6.4%	-1.9%
CCOc1ccc(C(=O)N2CCN(c3cccc(Cl)c3)CC2)cc1	15.1%	-2.6[21.1 µM]	9.8%	-11.2%	-5.0%
CCN(CC)c1ccc(/C=N/NC(=O)Cc2cccs2)c(O)c1	-4.0%	3.2	-89.2%[10 µM]	25.1µM*	-1.6%
CCCOc1cccc(NC(=O)c2c(-c3ccccc3)noc2C)c1	-9.4%	-0.2	3.5%	6.31µM*	8.0%
Cc1ccc(-c2nnc(SCC(=O)N/N=C/c3ccccc3C(=O)O)n2-c2ccc(Cl)cc2)cc1	28.2µM*	-10.2	2.5%[10 µM]	9.7%[9.22 µM]	0.9%
COc1cc2c(c(OC)c1OC)-c1c(cc3c(c1OC)OCO3)CC(C)C(C)(O)C2OC(=O)c1ccccc1 (configuration not stated)	x	x	x	x	-11.1%
Cc1cc(C(=O)OCc2nnc(-c3ccccc3)o2)c(C)n1-c1ccccc1	-2.3%	-1.6	-33.3%	11.2µM*	-4.3%
S=C([S-])NCCNC(=S)[S-].[Zn+2]	x	x	u	x	-0.6%
COc1ccc(Oc2nc3c(c(=O)n(C)c(=O)n3C)n2Cc2cccc(OC)c2)cc1	-5.0%	1.4	-5.5%	-8.2%	13.7%
COc1ccccc1N1CCN(C(=O)c2ccc3c(=O)n(Cc4ccc5c(c4)OCO5)c(=O)[nH]c3c2)CC1	10.7%	x	x	x	x
COc1ccccc1/C=N/NC(=O)c1ccc2c(c1)OCO2	-11.4%	x	x	x	x
CC(C)CCNc1ncnc2c1nnn2Cc1ccccc1	0.4%	x	x	x	x
O=C(CNS(=O)(=O)c1cccs1)N1CCN(c2ccccn2)CC1	22.4µM*	-23.8	7.8%	-5.9%	-10.8%
CCN(CCCCO)c1nc(C)nc2c1c(C)c(C)n2-c1c(C)cc(C)cc1C	x	x	x	x	-2.6%
CCSc1ccccc1C(=O)Nc1cc(OC)c(OC)c(OC)c1	28.2µM*	7.7	-11.4%	16.3%	-5.3%
COc1ccc(N/C=C2/CCCCC2=O)cc1	-0.4%	1.1	20µM*	5.9%	0.5%
Cn1cc([N+](=O)[O-])c(C(=O)Nc2ccn(Cc3c(F)c(F)cc(F)c3F)n2)n1	-6.3%	1.9	10µM*	x	-10.4%
C[C@H](C[C@H](N)C(=O)O)C(=O)O	x	-10.1	-2.0%	x	1.3%
O=C(Nc1ccccc1Cc1ccccc1)c1oc2ccccc2c1COc1ccccc1	-1.7%	-1.0	15.2%[10 µM]	-3.2%	1.5%
COc1ccccc1CNc1ncnc2c1nnn2Cc1ccccc1	20µM*	-0.9	-20.5%[10 µM]	u	-1.3%
Cc1cccc(C)c1NC(=O)CSc1nnc(-c2ccco2)c(-c2ccco2)n1	11.2µM*	0.6	-17.3%	13.3%	3.2%
COc1ccc(CC(=O)Nc2ccc(S(=O)(=O)Nc3nccs3)cc2)cc1	14.1µM*	x	x	x	x
SMILES	PKM2 act	GLA inh pH 4.5	HTT ATP protect	HttQ103 aggreg	aGal spleen mod
Cc1ccc(OCCCCn2cnc3ccccc32)c(C)c1	2.5%	5.4	-152.6%	3.16µM*	-8.7%
O=C(O)CC[C@@H](C(=O)O)N1C(=O)c2ccccc2C1=O	-3.8%	-1.2	-0.6%[10 µM]	-12.1%[9.22 µM]	7.94µM*!
C=CCc1cccc(CNc2nc3ccccc3n2C(C)C)c1O	31.6µM*	-16.0	-64.8%	17.8µM*	3.0%
COc1ccc(S(=O)(=O)N2CCN(C(=O)NCc3ccc(C)cc3)CC2)cc1	7.08µM*	x	x	x	x
c1ccc(CCc2ccccc2-c2nc(-c3cccnc3)no2)cc1	-23.6%	-12.5	-12.7%	20µM*	-4.7%
COc1ccccc1-n1c(-c2ccccc2)c[nH]c1=S	7.8%	5.7	7.7%[10 µM]	-10.3%	-6.6%
C=CCc1cccc(C2NC(C(=O)O)CCC2C)c1 (configuration not stated)	x	x	8.0%[10 µM]	x	-16.2%[17.5 µM]
O=C(O)c1ccc(C2CCCCC2)cn1	-14.5%	2.6	-43.2%	3.16µM*	u
Cn1c2c(c(=O)n(C)c1=O)C(NS(=O)(=O)c1ccccc1)(C(F)(F)F)C(=O)N2 (configuration not stated)	-2.1%	8.8	3.55µM*	11.4%	4.5%
O=c1c2ccccc2nc(-c2ccc(Cl)c(Cl)c2)n1O	5.0%	-11.4	-1.1%[10 µM]	u	2.5%
CC1=C(C(=O)OCc2ccc3c(c2)OCO3)C(c2ccccc2)NC(=O)N1 (configuration not stated)	-4.5%	-6.6	16.0%	2.82µM*	-13.4%
COc1cc(NS(C)(=O)=O)ccc1Cc1c2ccccc2nc2ccccc12	x	-3.6	x	x	20.9%
O=C(N/N=C/c1ccccc1OC(=O)c1ccc2c(c1)OCO2)c1ccccc1	-0.1%	-5.6	-73.4%[10 µM]	5.01µM*	-5.8%
CC(/C=C/C=C(\C)C(=O)O[C@@H]1O[C@H](CO[C@@H]2O[C@H](CO)[C@@H](O)[C@H](O)[C@H]2O)[C@@H](O)[C@H](O)[C@H]1O)=C\C=C\C=C(C)\C=C\C=C(/C)C(=O)O[C@@H]1O[C@H](CO[C@@H]2O[C@H](CO)[C@@H](O)[C@H](O)[C@H]2O)[C@@H](O)[C@H](O)[C@H]1O	x	x	u	-2.4%	x
CN(C)/C(Cn1cncn1)=C1/N=C(c2c(F)cccc2F)OC1=O	25.1µM*	-15.2	14.5%[10 µM]	3.3%[9.22 µM]	-2.4%
O=S(=O)(Nc1ccc2c(c1)OCCO2)c1ccc(Br)s1	0.2%	3.2	-14.2%	12.6µM*	0.4%
CC(C)=CCC/C(C)=C/CO/N=C1/[C@H]2O[C@@H]2[C@@H](O)[C@H]2[C@H]1CCn1c(=O)n(C)c(=O)n12	x	x	-2.7%[10 µM]	x	-10.5%[17.5 µM]
Fc1cccc(Nc2ncnc3c2cnn3-c2ccccc2)c1	-0.7%	-1.3	8.2%[10 µM]	-6.9%[9.22 µM]	2.9%
O=[N+]([O-])c1ccc(O)c(Nc2ncnc3ccc(Br)cc23)c1	1.4%	-4.4	-157.3%	31.6µM*	-2.5%
CCOc1ccc(CNc2cccc(SC)c2)cc1	14.1µM*	3.1	-15.0%[10 µM]	-0.8%[9.22 µM]	-3.6%

Compound activity from PubChem BioAssay.
